# Data reported in the supplement of paper PMC8728848.
# This excerpt belongs to a sample that is enriched for the strongest signals.
# How the values were obtained:
# Assay in all cases: glycan array binding signal (z-score within array); higher = stronger binding
# Settings in all cases: glycan notation: IUPAC condensed, linker removed
# [1] = target: Fuc(a1-2)Gal(b1-3)GalNAc(a1-3)[Fuc(a1-2)]Gal(b1-4)GlcNAc
# Summary of the method: (§1)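 The binding signal is a Z-score computed within each array and averaged over linkers. Arrays of the same protein sequence at different concentrations or buffers were also averaged together. Data originate from 3228 arrays in the Consortium for Functional Glycomics database, kept only where the protein sequence was available.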
# [2] = target: Fuc(a1-2)Gal(b1-3)GlcNAc(b1-3)[Neu5Ac(a2-6)Gal(b1-4)GlcNAc(b1-6)]Gal(b1-4)Glc
# Summary of the method: as §1
# [3] = target: Fuc(a1-2)[Gal(a1-3)]Gal(b1-3)GlcNAc
# Summary of the method: as §1
# [4] = target: Fuc(a1-2)[Gal(a1-3)]Gal(b1-3)GlcNAc(b1-3)GalNAc
# Summary of the method: as §1
# [5] = target: Fuc(a1-2)[Gal(a1-3)]Gal(b1-4)GlcNAc(b1-3)[Fuc(a1-2)[Gal(a1-3)]Gal(b1-4)GlcNAc(b1-6)]GalNAc
# Summary of the method: as §1
# [6] = target: Fuc(a1-2)[GalNAc(a1-3)]Gal(b1-3)GlcNAc
# Summary of the method: as §1
# [7] = target: Fuc(a1-2)[GalNAc(b1-3)]Gal
# Summary of the method: as §1
# [8] = target: Fuc(a1-3)[Gal(b1-4)]Glc6S
# Summary of the method: as §1
# Gal(a1-3)Gal = target: Gal(a1-3)Gal
# Summary of the method: as §1
# [9] = target: Gal(a1-4)Gal(b1-4)GlcNAc(b1-2)Man(a1-3)[Gal(a1-4)Gal(b1-4)GlcNAc(b1-2)Man(a1-6)]Man(b1-4)GlcNAc(b1-4)GlcNAc
# Summary of the method: as §1
# Gal(b1-2)Gal = target: Gal(b1-2)Gal
# Summary of the method: as §1
# [10] = target: Gal(b1-3)GalNAc(b1-3)Gal(a1-4)Gal(b1-4)Glc
# Summary of the method: as §1
# [11] = target: Gal(b1-3)GalNAc(b1-4)[Neu5Ac(a2-3)]Gal(b1-4)Glc
# Summary of the method: as §1
# [12] = target: Gal(b1-3)GlcNAc(b1-6)Gal(b1-4)GlcNAc
# Summary of the method: as §1
# [13] = target: Gal(b1-3)[Fuc(a1-4)]GlcNAc(b1-3)Gal(b1-4)[Fuc(a1-3)]GlcNAc
# Summary of the method: as §1
# [14] = target: Gal(b1-4)GlcNAc(b1-2)Man(a1-3)[Gal(b1-4)GlcNAc(b1-2)Man(a1-6)]Man(b1-4)GlcNAc(b1-4)[Fuc(a1-6)]GlcNAc
# Summary of the method: as §1
# [15] = target: Gal(b1-4)GlcNAc(b1-2)[Gal(b1-4)GlcNAc(b1-4)]Man(a1-3)[GlcNAc(b1-4)][Gal(b1-4)GlcNAc(b1-2)Man(a1-6)]Man(b1-4)GlcNAc(b1-4)GlcNAc
# Summary of the method: as §1
# [16] = target: Gal(b1-4)GlcNAc(b1-3)Gal(b1-4)GlcNAc(b1-3)Gal(b1-4)GlcNAc(b1-2)Man(a1-3)[Gal(b1-4)GlcNAc(b1-3)Gal(b1-4)GlcNAc(b1-3)Gal(b1-4)GlcNAc(b1-2)Man(a1-6)]Man(b1-4)GlcNAc(b1-4)[Fuc(a1-6)]GlcNAc
# Summary of the method: as §1
# [17] = target: Gal(b1-4)GlcNAc(b1-6)[Gal(b1-4)GlcNAc(b1-3)]GalNAc
# Summary of the method: as §1
# Gal3S(b1-3)GalNAc = target: Gal3S(b1-3)GalNAc
# Summary of the method: as §1
# Gal4S6S(b1-4)GlcNAc = target: Gal4S6S(b1-4)GlcNAc
# Summary of the method: as §1
# [18] = target: GlcNAc(a1-4)Gal(b1-4)GlcNAc(b1-3)Gal(b1-4)GlcNAc
# Summary of the method: as §1
binder,measurement,setting,value
Di AAL2 (Agrocybe aegerita) (protein) MTSNVITQDLPIPVASRGFADIVGFGLDGVVIGRNAVNLQPFLAVKNFAQNAGGWLTTKHVRLIADTTGTGKGDIVGFGNAGVYVSVNNGKNTFADPPKMVIANFGYDAGGWRVEKHLRYLADIRKIGRADIIGFGEKGVLVSRNNGGLNFGPATLVLKDFGYDAGGWRLDRHLRFLADVTGNGHLDIVGFGDKHVFISRNNGDGTFAPAKSVIDNFCIDAGGWKIGDHPRFVADLTGDGTADIIGCGKAGCWVALNNGGGVFGQVKLVINDFGTDKGWQAAKHPRFIADLTGNGRGDVVGFGNAGVYVALNNGDGTFQSAKLVLKDFGVQQGWTVSKHRRFVVDLTGDGCADIIGFGEKETLVSYNDGKGNFGPVKALTNDFSFSGGKWAPETTVCWMANLDSSRHPAPAPMTSNVITQDLPIPVASRGFADIVGFGLDGVVIGRNAVNLQPFLAVKNFAQNAGGWLTTKHVRLIADTTGTGKGDIVGFGNAGVYVSVNNGKNTFADPPKMVIANFGYDAGGWRVEKHLRYLADIRKIGRADIIGFGEKGVLVSRNNGGLNFGPATLVLKDFGYDAGGWRLDRHLRFLADVTGNGHLDIVGFGDKHVFISRNNGDGTFAPAKSVIDNFCIDAGGWKIGDHPRFVADLTGDGTADIIGCGKAGCWVALNNGGGVFGQVKLVINDFGTDKGWQAAKHPRFIADLTGNGRGDVVGFGNAGVYVALNNGDGTFQSAKLVLKDFGVQQGWTVSKHRRFVVDLTGDGCADIIGFGEKETLVSYNDGKGNFGPVKALTNDFSFSGGKWAPETTVCWMANLDSSRH,glycan array binding signal (z-score),[1],-0.31
same,glycan array binding signal (z-score),[2],-0.337
same,glycan array binding signal (z-score),[3],-0.338
same,glycan array binding signal (z-score),[4],-0.312
same,glycan array binding signal (z-score),[5],-0.292
same,glycan array binding signal (z-score),[6],-0.172
same,glycan array binding signal (z-score),[7],-0.337
same,glycan array binding signal (z-score),[8],-0.322
same,glycan array binding signal (z-score),Gal(a1-3)Gal,-0.332
same,glycan array binding signal (z-score),[9],5.32
same,glycan array binding signal (z-score),Gal(b1-2)Gal,-0.333
same,glycan array binding signal (z-score),[10],-0.331
same,glycan array binding signal (z-score),[11],-0.314
same,glycan array binding signal (z-score),[12],-0.333
same,glycan array binding signal (z-score),[13],-0.331
same,glycan array binding signal (z-score),[14],-0.343
same,glycan array binding signal (z-score),[15],-0.313
same,glycan array binding signal (z-score),[16],-0.209
same,glycan array binding signal (z-score),[17],-0.313
same,glycan array binding signal (z-score),Gal3S(b1-3)GalNAc,-0.334
same,glycan array binding signal (z-score),Gal4S6S(b1-4)GlcNAc,-0.338
same,glycan array binding signal (z-score),[18],2.68
